Test results from PubChem BioAssay (NCATS).
Results filed as inconclusive are left out. Activity calls are given as the source filed them. Unless noted, calls come from the whole dose curve; as a rule, active = well fitted curve in the direction sought with a large enough effect; inconclusive = small, poorly fitted or top-dose-only effect, or another doubt; inactive = no such curve, though single readings can be large; an effect the other way counts as inactive or inconclusive.

Tests used:
[1] = qHTS to identify inhibitors of the type 1 interferon - major histocompatibility complex class I in skeletal muscle: primary screen against the NCATS Pharmaceutical Collection (AID 1347407);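 note: luminescence of HiBiT knocked into endogenous HLA-B as interferon-induced MHC class I level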
In short: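 A qHTS format is used: 8-point, 1:5 compound series with 46 uM top final concentration, applied alongside 4 ng/ml IFN-beta to HLA-B*08:01-HiBiT knock-in myoblasts. Luminescence is measured after 24 h treatment.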

[2] = target: Protein phosphatase 1D (Homo sapiens) (UniProt O15297); assay: RapidFire Mass Spectrometry qHTS Assay for Modulators of WT P53-Induced Phosphatase 1 (WIP1) (AID 1347424);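 note: amount of dephosphorylated VEPPL-S-QETFS peptide product formed by WIP1; series mostly up to about 63 µM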
In short: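 Mass-spectrometric measurement of dephosphorylated peptide after a 5 min room-temperature reaction of 10 nM WIP1 with 2 uM phosphopeptide, following 1 h compound preincubation in 30 mM MgCl2 buffer.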

[3] = target: Protein phosphatase 1D (Homo sapiens) (UniProt O15297); assay: Rhodamine-PBP qHTS Assay for Modulators of WT P53-Induced Phosphatase 1 (WIP1) (AID 1347425)
In short: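 Read-out: Rhodamine-PBP fluorescence (ex 525/em 598 nm) for released Pi, read each minute for 11 min after adding 10 uM VEPPL-pS-QETFS; signal taken as f1 minus pre-substrate f0. Enzyme 5 nM WIP1 with 1 hr room-temperature compound preincubation.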

[4] = Primary qHTS for inhibitors of La Crosse Virus (LACV) - induced cell death in SH-SY5Y cells (AID 1508616);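 note: top concentration of the series differs between compounds; higher means more rescue of cells from virus-induced death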
In short: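 SH-SY5Y, 6000 cells/well; cpd via pin tool in DMSO; LACV 0.01 MOI; 6 d 37C 5% CO2; ATPLite, 5 min RT; luminescence normalized to ±virus DMSO controls.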

[5] = target: Calcium and integrin-binding protein 1 (Homo sapiens) (UniProt Q99828); assay: Primary qHTS for Identification of Calcium Integrin Binding Protein 1 (CIB1) Competitor (AID 1508620);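 note: GST tagged CIB1 binding a fluorescein labelled alphaIIb integrin peptide tracer; top concentration of the series differs between compounds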
In short: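 Fluorescence polarization competition: CIB1-GST (1 uM final) preincubated with compound 15 min at room temperature, then FITC-labeled alphaIIb peptide (100 nM final) added for another 15 min. Polarization read at Ex 480/Em 540.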

[6] = Primary qHTS for small molecule stabilizers of the endoplasmic reticulum resident proteome: Secreted ER Calcium Modulated Protein (SERCaMP) assay (AID 1508630)
In short: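 The SH-SY5Y reporter protocol was run at 3 concentrations up to 38.3 uM (primary) or 11 concentrations (follow-up): 16 h compound, 100 nM thapsigargin for 4 h, then extracellular luciferase luminescence.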

[7] = A High-Content qHTS Against Drug Library for the Identification of Small Molecules that Inhibit DYT1 Early Onset Primary Dystonia-Associated Cell Pathology (AID 1645839; calls by dose curve; note: series mostly up to about 46 µM)
In short: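 Induced EGFP-delE TorsinA cells are imaged after 48 h of compound treatment. Punctate fusion-protein distribution gives the %pathology value, while nuclei counts flag toxicity. Wild-type EGFP-hTOR1A cells define the normal pattern.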

Measured: Potency

Sequence of Protein phosphatase 1D (Homo sapiens) (O15297 whole entry, looked up): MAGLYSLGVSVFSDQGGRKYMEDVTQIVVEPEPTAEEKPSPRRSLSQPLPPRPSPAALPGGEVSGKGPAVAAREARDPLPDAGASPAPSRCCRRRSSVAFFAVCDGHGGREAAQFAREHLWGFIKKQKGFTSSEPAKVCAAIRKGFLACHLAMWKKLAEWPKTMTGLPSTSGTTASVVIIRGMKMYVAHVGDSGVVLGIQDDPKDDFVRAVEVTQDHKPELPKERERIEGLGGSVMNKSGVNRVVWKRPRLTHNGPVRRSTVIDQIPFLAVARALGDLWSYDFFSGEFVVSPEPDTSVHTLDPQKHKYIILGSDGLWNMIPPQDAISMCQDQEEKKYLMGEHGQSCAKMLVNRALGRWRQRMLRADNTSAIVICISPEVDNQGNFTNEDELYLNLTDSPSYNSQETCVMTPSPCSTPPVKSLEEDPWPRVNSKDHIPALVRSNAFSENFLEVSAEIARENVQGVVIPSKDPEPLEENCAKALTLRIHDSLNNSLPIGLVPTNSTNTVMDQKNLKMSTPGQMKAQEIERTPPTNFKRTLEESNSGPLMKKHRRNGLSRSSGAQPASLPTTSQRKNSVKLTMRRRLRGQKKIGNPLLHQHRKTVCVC
Sequence of Calcium and integrin-binding protein 1 (Homo sapiens) (Q99828 whole entry, looked up): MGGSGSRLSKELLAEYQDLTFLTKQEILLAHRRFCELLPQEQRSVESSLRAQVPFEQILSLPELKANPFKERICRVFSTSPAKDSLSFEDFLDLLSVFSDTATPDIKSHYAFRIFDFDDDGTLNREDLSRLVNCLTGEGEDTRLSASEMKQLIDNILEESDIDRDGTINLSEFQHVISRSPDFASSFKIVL

CCC(CN)=C(c1ccccc1)c1ccccc1
not listed: [7]
inactive: all other assays above

CN(C(=O)C(Cl)Cl)c1ccc(OC(=O)c2ccco2)cc1
inactive: all assays above

CC(CCc1ccc2c(c1)OCO2)NN (stereo unspecified)
inactive: all assays above

CO[C@@H]1[C@@H](O[C@@H]2O[C@H](C)[C@@H](O[C@H]3C[C@@](C)(O)[C@@H](O)[C@H](C)O3)[C@H](N(C)C)[C@H]2O)[C@@H](CC=O)C[C@@H](C)[C@@H](O[C@@H]2CC[C@H](N(C)C)[C@@H](C)O2)/C=C/C=C/C[C@@H](C)OC(=O)C[C@H]1OC(C)=O
inactive: all assays above

CCN1CCCC1CN (stereo unspecified)
inactive: all assays above

COc1cc(/C=C/C(N)=O)cc(OC)c1OC
inactive: all assays above

NS(=O)(=O)c1ccc(N2CCCCS2(=O)=O)cc1
inactive: all assays above

O=C(O)C1CCC1
inactive: all assays above

CCOC(=O)CN1CCCC1=O
inactive: all assays above

Nc1ncnc2c1ncn2Cc1c(F)cccc1Cl
inactive: all assays above

CCCCCCCCCCCCCCCCCCN(C)C
inactive: all assays above
